Screening data as filed in PubChem.
MK inhibit = inhibitors of Streptococcus pneumoniae mevalonate kinase. AID 555. inhibition, % at 10 µM. purified MK, PK/LDH-coupled NADH absorbance 340 nm. 65,000 compounds, 0.48% hits;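 active = ranked among the strongest by inhibition in the single 10 µM screen, a fixed top-ranked set picked for dose follow-up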
Spn DPM-DC inh = inhibitors of Streptococcus pneumoniae diphosphomevalonate decarboxylase; 65,000 compounds, 0.49% hits; purified DPM-DC, PK/LDH coupled NADH fluorescence; calls only at 10 µM;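 active = the 320 compounds with the highest percent inhibition in the single-dose primary screen, excluding strongly autofluorescent ones, cut at about 32% in these data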;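 note: kinetic rate of NADH fluorescence loss reporting ADP formed by the decarboxylase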
Spn PMK inh = S. pneumoniae PMK inhibition | inhibition, % at 10 µM | purified PMK, PK/LDH-coupled NADH absorbance 340 nm | 65,000 compounds, 0.49% hits;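 active = top-ranked compounds by inhibition in the single 10 µM screen, taking a fixed number of the strongest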
NADH enzymes = blocks coupling enzymes of NAD/NADH assays. coupled PK/LDH NADH assays, four targets. IC50, µM (doses to about 10 µM). 65,000 compounds, 0.02% hits;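 active = single-dose screening hits from any of four coupled enzyme assays that gave an IC50 when retested across doses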;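 note: the DPM-DC format reads NADH fluorescence rather than 340 nm absorbance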
Autofluor 339 = intrinsic fluorescence of library compounds, ex339/em460 – biochemical, MLSMR library, data from DPM-DC assay, artefact control, profiling panel; compound autofluorescence, ex339/em460 nm, NADH buffer; stronger effect = higher value; 1 = no-compound wells, NADH background; fluorescence fold increase at 10 µM; 65,000 compounds, 5.5% hits; AID 709;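 active = at 10 µM, mean starting fluorescence two-fold or more over control wells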;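 note: signal is the first read of a kinetic run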
A number is an active result; - = inactive; . = no result shown; + = active, no number. Hits are enriched below; roughly 6.6% of the tested compounds scored in any of these assays.

SMILES	MK inhibit	Spn DPM-DC inh	Spn PMK inh	NADH enzymes	Autofluor 339
CN(C)S(=O)(=O)NCc1ccc2c(c1)OCO2	-	-	-	-	-
COc1cc2c(cc1OC)CN(Cc1ccc(OC)c(C)c1OC)CC2	46	-	-	-	-
COc1cccc2[nH]c3c(=O)n(CCN(C)C)cnc3c12	-	.	-	-	3.76
COc1cc(OC)c(C2C3=C(CCCC3=O)Nc3nc4ccccc4n32)cc1OC (stereo unspecified)	-	-	-	-	-
CC(=O)Nc1cc(NC(C)=O)cc(C(=O)NC(C)(C)C)c1	.	-	-	-	-
CC(=O)c1sc2nc(-c3cccs3)cc(C(F)(F)F)c2c1N	-	-	-	-	-
CCOC(=O)c1c(C)[nH]c(C(=O)C(C)OC(=O)c2cccc(OCc3c(C)noc3C)c2)c1C (stereo unspecified)	-	-	-	-	-
Cc1nnc(SCC(=O)Nc2nsc(-c3ccccc3)n2)s1	-	-	38.0	-	-
O=C(CN1CCN(c2ccccc2F)CC1)c1ccc2cc[nH]c2c1	-	.	-	-	2.1
CN(C)C(=O)CSc1nnc(-c2cc(-c3cccs3)nc3ccccc23)o1	-	.	-	-	4.9
c1coc(C2Nc3ccccc3-c3nc4ccccc4n32)c1 (stereo unspecified)	-	.	-	-	2.28
Cn1c(/C=N/n2cnnc2)nc2ccccc21	-	.	-	-	2.5
CCOC(=O)c1nn(-c2ccccc2)c(C(=O)OCC)c1N	-	.	-	-	3.8
COc1cccc(C2C3=C(CCCC3=O)Nc3nc4ccccc4n32)c1OC (stereo unspecified)	-	.	-	-	5.02
O=C(c1nc2nc(-c3ccc(Cl)cc3)cc(C(F)(F)F)n2n1)N1CCOCC1	-	.	-	-	3.2
CCCCCNC(=O)CCCCn1c(=O)[nH]c2cc(OCC)c(OCC)cc2c1=O	-	-	-	-	2.1
Cc1ccc(NC(=O)C2C3C=CC4(CN(Cc5cccnc5)C(=O)C24)O3)cc1 (stereo unspecified)	-	-	-	-	-
CCN(CC)c1ccc(/C=N/n2c(=S)[nH]nc(C)c2=O)cc1	-	+	-	39µM	-
CCOC(=O)c1cc2c(=O)n3ccccc3nc2n(CCCOC)c1=NC(C)=O	-	.	-	-	2.4
CCc1c(C)sc(NC(=O)c2cc(-c3cc(OC)ccc3OC)on2)c1C#N	-	.	-	-	5.06
O=c1[nH]nc(Sc2ncnc3sccc23)n1CCc1ccccc1	-	-	-	-	-
CSCCC(NC(=O)c1ccc(C)o1)C(=O)O (stereo unspecified)	-	-	-	-	-
O=C(COc1ncnc2sccc12)N1CCc2ccccc2C1	-	-	-	-	-
CCOC(=O)c1ccccc1NC(=O)c1cc2sccc2n1C	-	-	-	-	2.6
CCOC(=O)c1c(NC(=O)c2noc3c2CCCC3)sc(C)c1C	-	-	-	-	3.26
SMILES	MK inhibit	Spn DPM-DC inh	Spn PMK inh	NADH enzymes	Autofluor 339
O=c1c2[nH]c3cccc(Cl)c3c2ncn1Cc1ccncc1	-	-	-	-	-
COc1ccc(-c2nnc3ccc(SCC(=O)N4CCCC4)nn23)cc1	-	-	-	-	-
COc1ccc2cc3cc(C(=O)NCC4COc5ccccc5O4)oc3nc2c1 (stereo unspecified)	-	.	-	-	5.01
COc1ccc(CCN2C(=O)CC(C(N)=O)SC2=Nc2ccccc2)cc1OC (stereo unspecified)	-	-	-	-	-
COc1ccc(N2C(=O)c3ccccc3NC23CCCCC3)cc1	-	.	-	-	2.2
Cc1ccc2nc3ccc(N4CCCC4)nn3c(=O)c2c1	-	-	-	-	-
CCOC(=O)C1CCN(Cc2ccc(O)c(OC)c2)CC1	-	-	-	-	-
Cc1ccccc1-c1c(C)oc2cc(O)ccc2c1=O	-	.	-	-	2.2
N#Cc1cc2c(nc1SCC(=O)Nc1nccs1)CCCCC2	-	-	-	-	-
COc1cccc2c(=O)c3c(cnn3C)n(C)c12	-	.	-	-	2.5
OCCNCC1(O)C2CC3CC(C2)CC1C3 (stereo unspecified)	-	-	26	-	-
Cc1ccc2nc(NCCO)nc(-c3ccccc3)c2c1	-	.	-	-	5
CCOC(=O)CC(=O)CSc1nc2c(cc1C#N)CCCCCC2	-	.	-	-	2.4
CC(C)Oc1ccc2c3c(c(=O)oc2c1)CCC3	-	.	-	-	2.1
Cc1oc(C)c2c(=O)ccc3c(c12)OC(N)=C(C#N)C3c1ccc(F)cc1 (stereo unspecified)	-	-	-	-	-
CCOC(=O)N1CCN(c2c(-c3ccccc3)c3cc(Cl)ccc3[nH]c2=O)CC1	-	-	-	-	2.48
Cc1ccc(C)c(N2C(=O)CN=C2Nc2ccccc2Cl)c1	-	-	-	-	-
CN(C)CCN(Cc1ccccc1)c1ccnc(N(C)C)c1C#N	56	-	-	-	-
CCOc1cc2[nH]c(=O)n(Cc3ccc(C(=O)NCCOC)cc3)c(=O)c2cc1OCC	-	+	-	-	-
c1ccc(-c2nc(-c3ccco3)cs2)nc1	-	.	-	-	2.1
CC1CN(C2CCN(C(=O)c3ccccc3Cl)CC2)CC(C)O1 (stereo unspecified)	41	-	-	-	-
CCOc1cc2[nH]c(=O)n(CCC(=O)N3CCN(c4ccccc4OC)CC3)c(=O)c2cc1OCC	-	-	-	-	-
Cc1ccc2cc(-c3noc(C4CCCCC4)n3)c(=O)[nH]c2c1	-	.	-	-	2.2
COc1ccc(-c2cc(C(F)(F)F)nc(N3CCN(c4ccccc4)CC3)n2)cc1OC	-	-	-	-	-
COc1ccc(-c2cc(C(=O)NCCN3CCOCC3)c3ccccc3n2)cc1	-	.	-	-	4.9
SMILES	MK inhibit	Spn DPM-DC inh	Spn PMK inh	NADH enzymes	Autofluor 339
Cc1ccc(-c2noc(-c3ccccc3Br)n2)cc1	-	-	-	-	-
O=C(CCn1c(=S)[nH]c2ccccc2c1=O)N1CCOCC1	-	-	-	-	-
O=C(NCc1cccnc1)c1cnc2sccn2c1=O	-	.	-	-	2.2
N#Cc1c(N)sc(=S)c2c1CCN(Cc1ccccc1)C2	-	.	29	-	4.3
CCC(c1c(C)[nH]oc1=O)c1c(C)[nH]oc1=O	-	-	-	-	-
O=S(=O)(c1cccc2nsnc12)N1CCc2ccccc21	-	-	-	-	-
N#Cc1nc(-c2cccc3ccccc23)oc1NCCN1CCOCC1	-	.	-	-	3.6
CC(=O)C1=C(C)Nc2ncnn2C1c1ccc(Cl)cc1Cl (stereo unspecified)	-	-	-	-	-
O=c1c2cc(N3CCOCC3)ccc2[nH]c(=S)n1Cc1ccccn1	-	+	-	-	3.5
Cc1c(C(=O)N2CCN(c3ccc(C(F)(F)F)cn3)CC2)oc2ccccc12	-	-	-	-	-
O=C(NCCc1ccccc1)C1CC(c2ccccc2O)=NO1 (stereo unspecified)	-	-	-	-	-
CCN1CCc2c(sc(N)c2C#N)C1	-	-	-	-	-
CCN1CCN(C(c2cccs2)C(C)NC(=O)c2ccccc2F)CC1 (stereo unspecified)	-	-	-	-	-
Cc1oc(-c2ccccc2F)nc1CSCC(=O)NCc1ccc2c(c1)OCO2	-	-	-	-	-
